Source: PMC4336329 (PLoS ONE, 2015)
The whole screen tested about 310,000 compounds, of which about 2,200 (0.71%) showed an effect of 50% or more. The effect is printed as a negative number. The sample as a whole holds a higher share of strong results than the screen did.

These compounds were tested against human ether-à-go-go-related gene (hERG) potassium channel (human, UniProt Q12809) (assay: primary screen, population patch clamp on CHO cells stably expressing hERG; higher = less effect of the substance).
Chain of human ether-à-go-go-related gene (hERG) potassium channel (Q12809 whole entry, looked up): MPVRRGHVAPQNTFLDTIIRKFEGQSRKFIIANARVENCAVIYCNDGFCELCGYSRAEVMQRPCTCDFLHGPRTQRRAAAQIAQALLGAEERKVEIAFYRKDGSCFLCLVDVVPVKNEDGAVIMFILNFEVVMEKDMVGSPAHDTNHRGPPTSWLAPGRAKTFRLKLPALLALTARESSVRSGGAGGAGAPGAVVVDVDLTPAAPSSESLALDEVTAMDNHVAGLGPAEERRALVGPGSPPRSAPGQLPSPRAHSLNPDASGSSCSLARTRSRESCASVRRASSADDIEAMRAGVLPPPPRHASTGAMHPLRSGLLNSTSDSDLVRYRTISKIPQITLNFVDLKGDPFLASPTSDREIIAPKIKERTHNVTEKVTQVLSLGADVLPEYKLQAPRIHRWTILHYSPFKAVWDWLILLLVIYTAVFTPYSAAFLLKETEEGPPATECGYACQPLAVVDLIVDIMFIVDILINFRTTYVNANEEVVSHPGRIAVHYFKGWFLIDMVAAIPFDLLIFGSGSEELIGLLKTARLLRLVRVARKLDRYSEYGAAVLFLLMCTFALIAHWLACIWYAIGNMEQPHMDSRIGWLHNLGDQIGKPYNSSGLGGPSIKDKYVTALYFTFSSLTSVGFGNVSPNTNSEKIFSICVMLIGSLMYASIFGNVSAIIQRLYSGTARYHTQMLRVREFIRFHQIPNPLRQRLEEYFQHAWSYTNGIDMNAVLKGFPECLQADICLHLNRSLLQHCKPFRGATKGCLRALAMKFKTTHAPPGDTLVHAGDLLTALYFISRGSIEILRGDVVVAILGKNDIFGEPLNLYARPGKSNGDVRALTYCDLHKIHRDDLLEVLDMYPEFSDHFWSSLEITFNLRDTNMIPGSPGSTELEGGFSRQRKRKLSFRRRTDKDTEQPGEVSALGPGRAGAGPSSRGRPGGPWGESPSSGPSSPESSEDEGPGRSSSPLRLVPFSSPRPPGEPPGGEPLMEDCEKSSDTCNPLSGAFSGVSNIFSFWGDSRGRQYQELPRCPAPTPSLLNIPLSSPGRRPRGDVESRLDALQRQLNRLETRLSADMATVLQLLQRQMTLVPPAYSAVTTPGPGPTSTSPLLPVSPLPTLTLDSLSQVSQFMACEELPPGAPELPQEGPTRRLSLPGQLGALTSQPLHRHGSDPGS

| Structure (SMILES) | hERG current change (%, negative = inhibition) at 1uM [%] |
| --- | --- |
| CC(=O)N1CCc2cc(S(=O)(=O)CCC(=O)Nc3cc(C)cc(C)c3)ccc21 | 8.33 |
| Cc1ccc2cc(CN(CC3CCCO3)C(=S)Nc3ccccc3)c(=O)[nH]c2c1C (centres unmarked) | 13.3 |
| CCc1ccc(-c2nc(CN3CCCC(C(=O)NCCc4ccc(OC)c(OC)c4)C3)c(C)o2)cc1 (centres unmarked) | -3.23 |
| O=C(NCCCc1ccccc1)C1CCC(=O)N(CCc2ccc(Cl)cc2)C1 (centres unmarked) | -62.2 |
| CCOC(=O)c1cc2c(=O)n3ccccc3nc2n(CCCOC)c1=NC(=O)c1ccncc1 | -40 |
| COc1cc(C(=O)N/N=C/c2ccc(OC)c(CN3CCN(c4ccc(F)cc4)CC3)c2)ccc1O | -52.4 |
| COc1ccc(CC(=O)NCC2CCCN(Cc3ccc(OC)cc3F)C2)cc1 (centres unmarked) | 6.22 |
| COc1ccc(-c2nc(NCCCN(C)C)c3ccccc3n2)cc1.Cl | 3.72 |
| Cc1nnsc1C(=O)N1CCCC(C(=O)c2ccc(C(F)(F)F)cc2)C1 (centres unmarked) | 3.88 |
| CC(=O)c1cc(F)c(N2CCN(C(=O)COc3ccc(F)cc3)CC2)cc1C | -38.2 |
| CCN(CC(=O)NCCc1ccc(F)cc1)Cc1nc2ccccc2c(=O)[nH]1 | 1.66 |
| Cc1ccc(S(=O)(=O)N2CCCC2C(=O)NCc2ccco2)cc1 (centres unmarked) | 8.74 |
| O=C(CSc1nnc(-c2cccnc2)n1-c1ccc(F)cc1)NCc1ccc2c(c1)OCO2 | -54.5 |
| C=CCn1c(=N)c(C(=O)NCCCOC)cc2c(=O)n3cccc(C)c3nc21 | -64.2 |
| COC(=O)[C@H]1C[C@H](C(=O)O)[C@@H](C)C1(C)C | 9.34 |
| CC1(C)C(=O)OC(c2c3ccccc3cc3ccccc23)C(C)(C)C1=O (centres unmarked) | 0.485 |
| COC(=O)c1[nH]c2cccc(OC)c2c1NC(=O)CCN1CC(C)CC(C)C1 (centres unmarked) | -4.14 |
| O=C(COc1ccc(Cl)cc1)N1CCN(Cc2ccc3c(c2)OCO3)CC1 | -6.58 |
| CCCn1c(SCC(=O)Nc2ccccc2OC)nnc1-c1ccco1 | -18.2 |

| Structure (SMILES) | hERG current change (%, negative = inhibition) at 1uM [%] |
| --- | --- |
| CC(C)Oc1ccc(Cc2n[nH]c(=S)n2Cc2ccccc2)cc1Cl | 5.04 |
| CCC(C(=O)N1CCN(Cc2ccc3c(c2)OCO3)CC1)n1c(=O)[nH]c2ccccc2c1=O (centres unmarked) | -8.55 |
| CCC(NC(=O)Cc1c(C)c2ccc(OC)c(C)c2oc1=O)C(=O)NC(Cc1ccc(Cl)cc1)C(=O)O (centres unmarked) | 0.501 |
| O=C(Nc1ccccc1)N1CCn2c(nc3ccccc32)C1 | -6.18 |
| C=CC(=O)NC(C)(C)CCN1CCOCC1 | 8.55 |
| Oc1c(Br)cc(Br)cc1C=Nc1ccc2c(c1)OCCO2 | 12.2 |
| COc1ccc(CN2CCC(Oc3cc(C(=O)NC4CC4)ccc3OC)CC2)c(O)c1 | -87.5 |
| CCn1c(SCC(=O)NC2CCS(=O)(=O)C2)nnc1-c1ccccc1 (centres unmarked) | 6.72 |
| CC(C)CCN(C(=S)Nc1cccc(C(F)(F)F)c1)C(C)c1ccccn1 (centres unmarked) | 10.7 |
| COc1ccc(NC(=O)NCCCN2CCN(c3cc(C)ccc3C)CC2)cc1 | -80.4 |
| Cc1cc(O)c(C(=O)/C=C/c2ccccc2O)c(=O)o1 | 8.29 |
| CN(C)CCCN(C(=O)c1ccco1)c1nc2ccc(Cl)cc2s1.Cl | -14.7 |
| CC(=O)N1CCN(CC(=O)Nc2cc([N+](=O)[O-])ccc2Cl)CC1 | 1.54 |
| O=C1CC(N2CCN(C3CCc4ccccc4C3)CC2)C(=O)N1c1ccccc1 (centres unmarked) | -42.7 |
| COc1ccc(OCC(=O)N2CCC(n3nccc3NC(=O)C3CC3)CC2)cc1 | -1.98 |
| CCCCCCN1C2=NCCN2c2ccccc21.Cl | -82.3 |
| O=C(COC(=O)CCN1C(=O)c2ccccc2C1=O)Nc1ccccc1[N+](=O)[O-] | 16.6 |
| Cc1ccc(C(=O)N/C(=C/c2ccco2)C(=O)NCCCn2ccnc2)cc1 | -62.5 |
| CC(=O)Nc1ccc(NC(=O)COc2ccc(S(=O)(=O)NC(C)c3ccccc3)cc2)cc1 (centres unmarked) | 17.5 |

| Structure (SMILES) | hERG current change (%, negative = inhibition) at 1uM [%] |
| --- | --- |
| C/C(=N/NC(=O)c1ccc2c(c1)OCO2)c1cccc(NC(=O)C(C)(C)C)c1 | 9.89 |
| Cc1cc(C)c[n+](CC(=O)c2ccccc2)c1.[Br-] | 20.1 |
| C/C=C/c1ccc(OC(C)=O)c(OC)c1 | 8.76 |
| CCC(=O)N1CCN(c2ccnc3cc(Cl)ccc23)CC1 | -25.7 |
| CCOc1ccccc1CNCCc1ccc2c(c1)OCO2.Cl | 1.75 |
| O=C(/C=C/c1ccc(-c2ccccc2)o1)c1ccccc1 | 10.1 |
| Cc1ccc(N2CCN(CCCCN3C(=O)C4CCCN4C3=O)CC2)cc1.Cl (centres unmarked) | -3.91 |
| Cc1cccc(CCNCc2cc3cccc(C)c3[nH]c2=O)c1 | -35.7 |
| COCC1CCN(Cc2cn[nH]c2-c2ccc(OC)c(F)c2)C1 (centres unmarked) | 3.17 |
| CC(C)Oc1cccc(C(=O)C2CCCN(Cc3cccn3-c3ccccn3)C2)c1 (centres unmarked) | -81.7 |
| Cc1ccc(C(=O)Nc2ccc(OCc3ccccc3)cc2)cc1[N+](=O)[O-] | 2 |
| CC(C)C(=O)N1CCN(c2ccccc2NC(=O)c2ccc([N+](=O)[O-])o2)CC1 | -23.5 |
| CCn1cc(C2=NC(C)CO2)c2ccccc21 (centres unmarked) | -0.637 |
| CCc1ccc2oc(-c3ccc(OC)cc3)cc(=[NH+]c3cccc(C(=O)O)c3)c2c1.F[B-](F)(F)F | 4.56 |
| Cc1noc(C)c1CSCC(=O)N1CCN(c2ccc([N+](=O)[O-])cc2)CC1 | -83.4 |
| CC(=O)Nc1ccc(SCC(=O)Nc2ccccc2Oc2ccccc2)cc1 | 3.2 |
| CC[N+](CC)(CC)CC(=O)Nc1ccc(SC(F)F)cc1.[Cl-] | 27.1 |
| COc1ccc(C(CCN2CCOCC2)c2c(OC)cc(OC)c3c(C)cc(=O)oc23)cc1 (centres unmarked) | -32.6 |
